Tg IFNy HTS: T. gondii growth inhibition under IFN-gamma | Toxoplasma gondii growth in IFN-gamma-treated host cells; active compounds read low | AID 1259416 | activity change, negative = inhibition, % (test concentration not listed) | hit rate 3.8% among 69,000; in the data active = activity change below about -70%, passing the limit was not always enough;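 also: host cells are HeLa cells infected with Toxoplasma gondii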
Numbers stand for hits; i = inactive; ! = not active in a repeat. The sample as a whole holds a higher share of hits than the screen did.

SMILES	Tg IFNy HTS
Cc1cc(NC(=S)NC(=O)c2cccs2)ccc1-c1cc2ccccc2oc1=O	-80
COc1ccc(-c2nc3c(s2)CN(S(=O)(=O)c2ccccc2C)CC3)cc1OC	-93.8
CC(C)c1ncc(CN2CCCC(CO)C2)cn1 (configuration not stated)	i
C[C@@H]1CN([C@H](C)CO)S(=O)(=O)c2ccc(C#CCC3CCCC3)cc2O[C@@H]1CN(C)C(=O)c1cnccn1	i
Cc1cc(-c2cnc(NCc3cccs3)nc2C(C)C)on1	i
CC(=O)SC1CC2=CC(=O)CCC2(C)C2CCC3(C)C(CCC34CCC(=O)O4)C12 (configuration not stated)	i
CCc1ccccc1S(=O)(=O)NCC(c1cccnc1)c1cn(C)c2ccccc12 (configuration not stated)	-83
CCN(CC)C(=O)CCC1(Cc2ccc(F)c(OC)c2)CCC(=O)N1 (configuration not stated)	i
CCN1C(=O)CCc2cc(NC(=O)/C=C/c3ccccc3)ccc21	-82.6
CCOC(=O)c1ccc(Nc2nc3nonc3nc2NCc2ccco2)cc1	-101.6
Cc1ccc(NC(=O)Cn2c(=O)cc(C(=O)N3CCc4ccccc4C3)c3ccccc32)cc1F	i
Cc1cccc(C(=O)N2CCc3c([nH]c4ccccc34)C2c2ccc(Cl)cc2)c1 (configuration not stated)	-104.2
O=C(CSc1nnc(-c2ccco2)o1)N1c2ccccc2Sc2ccc(Cl)cc21	i
O=c1[nH]cnc2c1sc1nc(-c3ccccc3)cc(-c3ccccc3)c12	i
CN(C)C(=O)c1cccc(-c2ccc3c(c2)[C@@H]2[C@@H](CCN2C(=O)c2cnccn2)[C@H](CO)N3)c1	i
NC(=O)N1CCc2[nH]nc(C(=O)N3CCOCC3)c2C1	i
COc1ccc(-c2ccccc2C(=O)NC(C)C)cc1F	i
CCCCC(=O)Nc1ccc(C)cc1NC(=O)C1CC=CCC1 (configuration not stated)	i
O=C(/C=C/c1ccccc1)c1ccc(O)cc1O	i
O=C(NCCSCc1ncc(C(F)(F)F)cc1Cl)c1ccccc1	i
N#Cc1nccnc1Sc1cccs1	i
C/C(=C\c1ccccc1)CN1CCC2(CC1)CC2C(=O)NCc1ccccc1C(F)(F)F (configuration not stated)	i
CCC(=O)Nc1ccc2c(c1)OC[C@H](C)N(Cc1ccccc1)C[C@@H](C)[C@@H](OC)CN(C)C2=O	i
CSc1ccc2c(c1)CCN(Cc1cc3n(n1)CCNC3)C2	i
CCc1ccc(Nc2nc(C(=O)NCc3ccccc3)nc3ccccc23)cc1	i
SMILES	Tg IFNy HTS
COc1ccc(OC)c(NC(=O)c2cncc(NS(=O)(=O)c3ccc(Br)cc3)c2)c1	i
CN1C(=O)c2cc(NC(=O)Cc3cccs3)ccc2OC[C@H]2O[C@@H](CC(=O)NCCc3ccncc3)CC[C@@H]21	i
O=C(CSc1ncccn1)N1CCCC(c2n[nH]c(=O)n2-c2ccccc2)C1 (configuration not stated)	i
CCOc1ccccc1C(=O)NCCc1csc(-c2ccc(Cl)cc2)n1	-80
CC(C)NC(=O)[C@@H]1C[C@H](N)CN1C(=O)c1cccc2cnccc12	i
CCCc1cc(CNC(=O)c2cc(-c3cccs3)no2)on1	i
O=c1[nH]c(-c2ccccc2)nnc1/C=C/c1ccccc1	-85
CN(C)C1CCN(C(=O)c2cc(-c3csc(-c4cccc(Cl)c4)n3)n3ccccc23)C1 (configuration not stated)	i
O=C(Cn1ncc2c(N3CCN(c4ccccn4)CC3)ncnc21)Nc1ccc(Cl)cn1	-82.9
COc1ccc(C2NCCc3c2[nH]c2ccccc32)cc1CN1CCN(c2ccc([N+](=O)[O-])cc2)CC1 (configuration not stated)	-117
O=C(Cc1cccs1)N1CCc2c([nH]c3ccccc23)C1c1ccc(F)cc1 (configuration not stated)	i
CC(C)(C)NC(=O)N1CCOC(Cc2ccc(F)cc2)C1 (configuration not stated)	i
Cn1c(C(=O)NCC(F)(F)F)nc2c1CCN(c1ncccn1)C2	i
CS(=O)(=O)c1noc(-c2cccs2)c1C#N	i
O=c1[nH]c(Cc2ccccc2)nc2c1C1(CCCCC1)Cc1ccccc1-2	i
Cc1cc(NC(=O)c2nnn(Cc3nc(-c4cccc(Cl)c4)oc3C)c2C)ccc1Br	i
CN(C)c1ccc(C(=O)Cc2ccccc2)cc1	i
CC(=O)Nc1cccc(-c2c(C)c3ccccc3[nH]c2=O)c1	i
CCCCCCCCc1ccc(CCC(N)(CO)CO)cc1	-82!
O=c1c(Nc2ccccc2)c(Nc2ccccc2)c1=O	-82
COc1ccc(-c2ccccc2)cc1-n1ccnc1-c1cnc[nH]1	-82
CC(C)n1cnc2c(NCc3ccccc3)nc(NCCCO)nc21	i
Cc1nc(-c2cc(NCc3ccccn3)nc3[nH]ccc23)cc(C(C)C)n1	i
CCCCN(CCCC)CCNC(=O)C1=C(C)C(=O)OC12CCN(C(=O)OCC)CC2	i
C=CCN1C(=O)CCCC12CCCN(c1cccnc1)C2 (configuration not stated)	i
SMILES	Tg IFNy HTS
Cc1cc(Nc2nc(N[C@@H](C)c3ccc(F)cc3)c(C#N)cc2F)n[nH]1	-75
O=c1[nH]c(=O)n([C@H]2C[C@H](O)[C@@H](CO)O2)cc1C(F)(F)F	-77!
Brc1cnn(-c2ccccc2)c1	i
CC(C)N1CC2(CCN(Cc3cccnc3)CC2)CC1COCC1CC1 (configuration not stated)	i
O=C(Nc1ccccc1)OCc1cccc(COC(=O)Nc2ccccc2)c1F	-82
COC(=O)NC(C)CNc1nccc(-c2cn(C(C)C)nc2-c2cc(Cl)cc(NS(C)(=O)=O)c2F)n1 (configuration not stated)	-70.5
CCCc1ccc(C2CC(=O)Nc3cc4c(cc32)OCO4)o1 (configuration not stated)	-88
Cc1cc(C)n(Cc2nc(-c3ccc(NC(=O)c4ccc(Cl)cc4)cc3)oc2C)n1	i
O=C(NCc1ccc2[nH]c3c(c2c1)CCCCCC3)C1CCS(=O)(=O)CC1	i
CC(C)C(=O)c1ccc2nnc(C3CN(C)CCN3C)n2c1 (configuration not stated)	i
COc1ccc(CN2C[C@@H]3CCN(C(=O)c4ccn[nH]4)CC[C@H]3S2(=O)=O)cc1	i
c1cc(CN2C[C@H]3OCCN(CCN4CCCC4)[C@H]3C2)co1	i
CCOc1ccc(-c2nc(CN(c3cccc(OC)c3)S(=O)(=O)c3ccccc3)c(C)o2)cc1	i
CCN(C[C@@H]1N[C@@H](CO)[C@H]1c1ccc(-c2ccc(F)cc2)cc1)C(=O)CN(C)C	i
Cc1cccnc1C(=O)N1CCc2nnc(CCc3ccccc3)n2CC1	i
CC(=O)Nc1ccc(C(=O)N(Cc2ccco2)C2(C(=O)NCc3ccccc3)CCN(C(C)=O)CC2)cc1	i
CC1CCN(S(=O)(=O)c2ccc3c(c2)CCC(=O)N3CC(=O)Nc2ccc(Cl)cc2)CC1	-92
CC(C)OC(=O)c1ccc(NC(=O)c2cncc(Br)c2)cc1	i
CC(C)CN1C(=O)CCc2cc(NC(=O)C(C)C)ccc21	i
c1ccc(COc2ccc(-c3noc(-c4cnccn4)n3)cc2)cc1	i
COc1ccc(CN(CCN(C)C)c2ccccn2)cc1	i
O=C(O)COc1ccc(-n2ccnc2-c2ccccn2)cc1Cl	i
O=C(NCCc1ccncc1)c1cc(Br)ccc1O	-76
Cc1ccc(C(=O)Nc2c(C(=O)NCc3ccccn3)[nH]c3ccccc23)cc1	i
COc1nn(C)c2c1CCCN(S(=O)(=O)c1ccccc1F)C2	i
SMILES	Tg IFNy HTS
CN1CCN(Cc2c(Cl)ccc(O)c2Cl)CC1C(=O)O (configuration not stated)	i
C[C@H]1CC=CC[C@@H](c2cccc(Cl)c2)NC(=O)[C@H](Cc2ccccc2)N(C)C(=O)c2ccccc2O1 (mixture of isomers)	i
O=C1CCCN1Cc1nnc2n1CCN(Cc1ccoc1)C2	i
Cc1ncc(-c2ccccn2)c(C2CCC(CNC(=O)c3scnc3C)CC2)n1 (configuration not stated)	i
COc1ccc2c3c(n(C)c2c1)[C@H](CO)N(C(=O)Nc1ccc(F)cc1)CC31CCN(S(=O)(=O)c2cccc(C)c2)CC1	-74
CCOC(=O)C1=C(C)NC(C)=C(C(=O)OC)C1c1cccc([N+](=O)[O-])c1 (configuration not stated)	i
CCS(=O)(=O)N1CCC2(CC1)OC(=O)C(C)=C2C(=O)NCCc1ccccc1	i
